Measured values: PubChem BioAssay (Tox21)
Values joined by “and” are separate entries in the source; they are usually repeats but may differ in a detail not shown here. Equal values may be shown once. Some structures have more than one record in an assay (separate samples or runs), and their calls can disagree. Active and inactive are the calls of the source. Unless noted, calls come from the whole dose curve; as a rule, active = well fitted curve in the direction sought with a large enough effect in the repeat runs; inconclusive = weak or mixed curves; inactive = no such curve, though single readings can be large; an effect the other way counts as inactive or inconclusive.

Assays:
[1] = qHTS assay to identify small molecule antagonists of the glucocorticoid receptor (GR) signaling pathway - cell viability counter screen (AID 720693); note: nearly all actives have a fitted effect of over 55% in size; note: potency is the fitted concentration of half-maximal effect
[2] = qHTS assay for identifying genotoxic compounds that show differential cytotoxicity against isogenic chicken DT40 cell lines with known DNA damage response pathways - Rad54/Ku70 mutant cell line (AID 743015); note: nearly all actives have a fitted effect of over 60% in size; note: potency is the fitted concentration of half-maximal effect
[3] = qHTS assay to identify small molecule antagonists of the androgen receptor (AR) signaling pathway - cell viability counter screen (AID 743033; note: nearly all actives have a fitted effect of over 45% in size; note: potency is the fitted concentration of half-maximal effect)
[4] = qHTS assay to identify small molecule antagonists of the androgen receptor (AR) signaling pathway using the MDA cell line - cell viability counter screen (AID 743041; note: % is set by controls: 0 for no effect and ±100 for the full control effect; nearly all actives have a fitted effect of over 45% in size)
Outline: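 In this qHTS counter assay, fluorescence intensity after CellTiter-Fluor addition indicated viability of MDA-kb2 AR-luc cells given compounds and R1881 for 16 h at 37C.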

[5] = qHTS assay to identify small molecule antagonists of the thyroid receptor (TR) signaling pathway (AID 743065); note: nearly all actives have a fitted effect of over 55% in size; note: potency is the fitted concentration of half-maximal effect
Outline: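 GH3.TRE-Luc rat pituitary cells carrying two TR response elements driving luciferase were plated for 4 h, given compound plus 1 nM T3 (final), and incubated 23.5 h at 37 C. ONE-Glo luminescence measured reporter inhibition; CellTiter-Fluor fluorescence tracked cytotoxicity.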

[6] = qHTS assay to identify small molecule antagonists of the estrogen receptor alpha (ER-alpha) signaling pathway - cell viability counter screen (AID 743074; calls by dose curve;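 note: HEK293 cells carrying ER-alpha-UAS-bla reporter stimulated with 17beta-estradiol; nearly all actives have a fitted effect of over 45% in size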; note: potency is the fitted concentration of half-maximal effect)
[7] = qHTS assay to identify small molecule antagonists of the estrogen receptor alpha (ER-alpha) signaling pathway using the BG1 cell line - cell viability counter screen (AID 743081);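 note: compound given together with 17beta-estradiol as the ER stimulus; nearly all actives have a fitted effect of over 45% in size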; note: potency is the fitted concentration of half-maximal effect
Aromatase (Homo sapiens) = Aromatase (Homo sapiens) (UniProt P11511); assay: qHTS assay to identify aromatase inhibitors (AID 743083); note: nearly all actives have a fitted effect of over 55% in size; note: potency is the fitted concentration of half-maximal effect
[8] = qHTS assay to identify aromatase inhibitors - cell viability counter screen (AID 743084);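 note: cells stimulated with testosterone during compound exposure; nearly all actives have a fitted effect of over 55% in size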; note: potency is the fitted concentration of half-maximal effect
[9] = qHTS assay for identifying genotoxic compounds that show differential cytotoxicity against isogenic chicken DT40 cell lines with known DNA damage response pathways - Rev3 mutant cell line (AID 743014); note: nearly all actives have a fitted effect of over 55% in size; note: potency is the fitted concentration of half-maximal effect
[10] = qHTS assay to identify small molecule antagonists of the thyroid receptor (TR) signaling pathway - cell viability counter screen (AID 743064); note: nearly all actives have a fitted effect of over 50% in size; note: potency is the fitted concentration of half-maximal effect
Outline: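 In rat pituitary GH3.TRE-Luc reporter cells co-exposed to compound and 1 nM T3 for 23.5 h, cytotoxicity was assessed with CellTiter-Fluor in the same wells, read by fluorescence.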

[11] = tested on: thyroid hormone receptor (rat, GH3 cells); assay: qHTS assay to identify small molecule agonists of the thyroid receptor (TR) signaling pathway (AID 743066; calls by dose curve; note: % is set by controls: 0 for no effect and ±100 for the full control effect)
[12] = biological target: Androgen receptor (Homo sapiens) (UniProt P10275); assay: qHTS assay to identify small molecule antagonists of the androgen receptor (AR) signaling pathway (AID 743035; active = well fitted inhibition curve with a large enough effect in the signal ratio in the repeat runs, not every such curve was filed as active; inconclusive = weak or mixed curves, or effect the other way; inactive = no such curve, though single readings can be large or run the other way; the % refers to the signal ratio; note: potency is the fitted concentration of half-maximal effect)
Outline: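 Reporter HEK293 cells were exposed to compounds and R1881 overnight (16 h, 37C); beta-lactamase activity was then quantified by FRET fluorescence.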

[13] = biological target: Androgen receptor (Homo sapiens) (UniProt P10275); assay: qHTS assay to identify small molecule agonists of the androgen receptor (AR) signaling pathway using the MDA cell line (AID 743040; note: % is set by controls: 0 for no effect and ±100 for the full control effect; nearly all actives have a fitted effect of over 20% in size)
Outline: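 Cell-based luciferase reporter: MDA-kb2, MMTV promoter (AR + GR response elements). 16 h compound exposure at 37C; ONE-Glo, 30 min RT, luminescence.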

[14] = biological target: Estrogen receptor (Homo sapiens) (UniProt P03372); assay: qHTS assay to identify small molecule antagonists of the estrogen receptor alpha (ER-alpha) signaling pathway (AID 743069; active = well fitted curve in the direction sought with a large enough effect in the signal ratio in the repeat runs, not every such curve was filed as active; inconclusive = weak or mixed curves, or effect the other way; inactive = no such curve, though single readings can be large or run the other way; the % refers to the signal ratio; note: potency is the fitted concentration of half-maximal effect)
Outline: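 A 17beta-estradiol challenge was applied right after compound transfer to ER-alpha-UAS-bla HEK293 cells previously kept in charcoal-stripped serum. Plates stood 18 hr at 37C and 5% CO2; fluorescence was read following 2 hr FRET substrate loading at room temperature.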

[15] = biological target: Estrogen receptor (Homo sapiens) (UniProt P03372); assay: qHTS assay to identify small molecule agonists of the estrogen receptor alpha (ER-alpha) signaling pathway (AID 743075; calls by dose curve;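 note: HEK293 GripTite cells with ER-alpha and UAS-driven beta-lactamase reporter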; note: potency is the fitted concentration of half-maximal effect; for activation: % is set by controls: 0 for no effect and ±100 for the full control effect); conditions: HEK293 ER-alpha-UAS-bla, beta-lactamase FRET ratio, 18 h; activation: at 70.1 µM (top of the series)
[16] = biological target: Estrogen receptor (Homo sapiens) (UniProt P03372); assay: qHTS assay to identify small molecule agonists of the estrogen receptor alpha (ER-alpha) signaling pathway using the BG1 cell line (AID 743079); conditions: BG1Luc4E2 cells, ERE-luciferase agonist, 22 h; note: nearly all actives have a fitted effect of over 20% in size; note: potency is the fitted concentration of half-maximal effect; for activation: % is set by controls: 0 for no effect and ±100 for the full control effect
[17] = biological target: Androgen receptor (Homo sapiens) (UniProt P10275); assay: qHTS assay to identify small molecule antagonists of the androgen receptor (AR) signaling pathway using the MDA cell line (AID 743042)
Outline: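 MDA-kb2 cells (human breast carcinoma, stably carrying an MMTV-luciferase reporter responsive to AR and GR) were plated at 3,000 cells/well and preincubated 5 hr at 37C, then given compound plus R1881 agonist for 16 h. ONE-Glo luminescence was read.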

[18] = qHTS assay to identify small molecule antagonists of the estrogen receptor alpha (ER-alpha) signaling pathway using the BG1 cell line (AID 743080; calls by dose curve;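 note: BG1 cells stimulated with 17beta-estradiol alongside compound; nearly all actives have a fitted effect of over 25% in size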; note: potency is the fitted concentration of half-maximal effect)
Outline: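 BG1-Luc-4E2 cells (endogenous full-length ER-alpha, 4xERE luciferase) hormone-starved 5 days in charcoal-stripped FBS, plated 4,000/well for 24 h, then compound plus 17beta-estradiol for 21.5 h at 37 C; ONE-Glo luminescence read.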

Sequence of Androgen receptor (Homo sapiens) (P10275 whole entry, looked up): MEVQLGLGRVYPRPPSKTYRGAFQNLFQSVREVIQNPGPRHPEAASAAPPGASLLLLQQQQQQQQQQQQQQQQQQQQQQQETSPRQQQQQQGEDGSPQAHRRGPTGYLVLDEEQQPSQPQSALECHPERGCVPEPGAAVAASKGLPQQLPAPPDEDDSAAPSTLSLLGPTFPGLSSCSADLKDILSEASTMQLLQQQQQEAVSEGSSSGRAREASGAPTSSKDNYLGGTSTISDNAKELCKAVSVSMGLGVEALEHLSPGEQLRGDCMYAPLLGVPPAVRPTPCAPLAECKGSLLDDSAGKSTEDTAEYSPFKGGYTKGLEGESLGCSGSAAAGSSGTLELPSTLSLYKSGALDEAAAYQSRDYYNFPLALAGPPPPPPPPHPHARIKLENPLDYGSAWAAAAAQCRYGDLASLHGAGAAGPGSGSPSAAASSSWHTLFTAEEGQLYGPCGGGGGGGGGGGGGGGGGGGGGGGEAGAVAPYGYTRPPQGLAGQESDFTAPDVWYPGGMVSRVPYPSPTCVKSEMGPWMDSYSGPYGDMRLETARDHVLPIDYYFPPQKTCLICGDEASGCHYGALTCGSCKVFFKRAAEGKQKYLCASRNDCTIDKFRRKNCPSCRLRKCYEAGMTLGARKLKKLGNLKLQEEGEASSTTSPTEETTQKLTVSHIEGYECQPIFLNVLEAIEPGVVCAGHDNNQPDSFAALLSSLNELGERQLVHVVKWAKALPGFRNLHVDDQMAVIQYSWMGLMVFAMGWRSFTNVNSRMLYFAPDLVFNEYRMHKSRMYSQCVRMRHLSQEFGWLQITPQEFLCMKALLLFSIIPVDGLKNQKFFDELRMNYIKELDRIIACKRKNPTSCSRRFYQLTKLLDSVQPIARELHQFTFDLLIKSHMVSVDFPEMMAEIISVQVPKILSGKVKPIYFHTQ
Sequence of Estrogen receptor (Homo sapiens) (P03372 whole entry, looked up): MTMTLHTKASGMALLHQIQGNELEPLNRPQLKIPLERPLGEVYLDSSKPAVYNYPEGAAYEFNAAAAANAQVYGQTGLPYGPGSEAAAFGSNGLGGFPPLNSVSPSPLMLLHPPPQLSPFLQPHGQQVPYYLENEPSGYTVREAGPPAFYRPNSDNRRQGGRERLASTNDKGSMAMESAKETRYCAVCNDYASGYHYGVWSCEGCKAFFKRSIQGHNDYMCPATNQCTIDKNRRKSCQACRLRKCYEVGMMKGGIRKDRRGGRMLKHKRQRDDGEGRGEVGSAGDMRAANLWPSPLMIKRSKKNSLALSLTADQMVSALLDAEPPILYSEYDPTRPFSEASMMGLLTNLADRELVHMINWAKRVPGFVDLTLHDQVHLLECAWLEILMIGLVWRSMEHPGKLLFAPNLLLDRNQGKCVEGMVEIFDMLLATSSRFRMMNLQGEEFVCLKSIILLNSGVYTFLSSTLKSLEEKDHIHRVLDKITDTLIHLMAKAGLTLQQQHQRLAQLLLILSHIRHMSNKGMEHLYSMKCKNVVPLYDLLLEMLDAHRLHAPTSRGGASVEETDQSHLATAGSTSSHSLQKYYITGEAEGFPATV
Sequence of Aromatase (Homo sapiens) (P11511 whole entry, looked up): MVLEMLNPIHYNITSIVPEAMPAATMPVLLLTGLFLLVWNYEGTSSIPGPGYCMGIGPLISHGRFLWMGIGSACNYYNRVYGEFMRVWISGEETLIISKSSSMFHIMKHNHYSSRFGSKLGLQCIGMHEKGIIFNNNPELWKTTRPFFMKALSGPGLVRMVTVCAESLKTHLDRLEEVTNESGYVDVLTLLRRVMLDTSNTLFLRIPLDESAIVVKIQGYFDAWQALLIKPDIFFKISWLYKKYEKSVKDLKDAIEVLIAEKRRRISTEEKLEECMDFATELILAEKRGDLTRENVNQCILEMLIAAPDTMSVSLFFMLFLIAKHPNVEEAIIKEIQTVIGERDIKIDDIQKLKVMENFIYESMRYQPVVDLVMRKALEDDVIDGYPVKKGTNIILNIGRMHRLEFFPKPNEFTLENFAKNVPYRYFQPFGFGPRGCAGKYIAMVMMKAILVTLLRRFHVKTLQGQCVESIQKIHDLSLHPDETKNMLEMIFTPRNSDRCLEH

O=C(Nc1ccc(Oc2ccc(Cl)cc2)c(Cl)c1)c1cc(I)cc(I)c1O
active: Potency [1] 6.01 µM | Potency [5] 29.8 µM | Potency [6] 6.01 µM
inactive: Potency [2] | Potency [3] | Potency [4] | Potency [7] | Potency (Aromatase (Homo sapiens)) | Potency [8]

O=c1cc(-c2ccc(O)cc2)oc2cc(O)cc(O)c12
inactive: Potency [3] | Potency [11]
active: Potency [1] 49 µM | Potency [9] 69.5 µM and 27.3 µM | Potency [2] 31 µM and 13.7 µM | Potency [10] 55.2 µM | Potency [5] 61.9 µM and 30.6 µM

COc1cc(-c2nc(NC(=O)c3cc4cc(C)cc(C)c4n3CC(=O)O)sc2CCC2CCCCC2)c(OC)cc1Cl
inactive: Potency [13] | Potency [11] | Potency [7]
active: Potency [1] 14.2 µM | Potency [2] 22.3 µM | Potency [12] 5.65 µM | Potency [10] 12.5 µM | Potency [5] 11.2 µM | Potency [14] 3.57 µM [inconclusive] | Potency [6] 28.3 µM | Potency (Aromatase (Homo sapiens)) 25 µM

Clc1ccccc1C(c1ccccc1)(c1ccccc1)n1ccnc1
inactive and 54.9 µM (active): Potency [6]
active: Potency [9] 10.1 µM and 15.4 µM | Potency [2] 8.04 µM and 3.44 µM | Potency [3] 54.9 µM | Potency [10] 8.04 µM and 21.7 µM | Potency [5] 3.59 µM and 3.86 µM | Potency [14] 6.44 µM [inconclusive] and 15.5 µM [inconclusive] | Potency (Aromatase (Homo sapiens)) 4.52 µM and 6.86 µM
inactive: Potency [1] | Potency [11] | Potency [15] | activation ([16]; at 32.5 µM (top of the series)) -14.7% | Potency [7] | Potency [8]

O=C(c1ccc(F)cc1)C1CCN(CCn2c(=O)[nH]c3ccccc3c2=O)CC1
inactive: Potency [1] | Potency [9] | Potency [3] | Potency [13] | Potency [4] | Potency [17] | Potency [10] | Potency [5] | Potency [11] | Potency [14] | Potency [6] | Potency [15] | activation ([16]; at 70.3 µM (top of the series)) 21.8% | Potency [18] | Potency [7] | Potency (Aromatase (Homo sapiens)) | Potency [8]

O=C(Nc1cccc(Cl)c1)OCC#CCCl
active: Potency [1] 54.9 µM | Potency [2] 13.7 µM | Potency [3] 49 µM | Potency [10] 24.3 µM | Potency [5] 17.2 µM | Potency (Aromatase (Homo sapiens)) 21.7 µM | Potency [8] 24.3 µM
inactive: Potency [15]

Oc1ccc2c(c1)-c1ccccc1C2
active: Potency [9] 54.5 µM
inactive: Potency [1] | Potency [13] | Potency [4] | Potency [17] | Potency [10] | Potency [11] | Potency [6] | Potency [7] | Potency [8]

CN(C/C=C/C#CC(C)(C)C)Cc1cccc2ccccc12
inactive: Potency [1] | Potency [3] | Potency [4] | Potency [6] | Potency [7] | Potency (Aromatase (Homo sapiens)) | Potency [8]

CCc1oc2ccccc2c1C(=O)c1cc(Br)c(O)c(Br)c1
inactive: Potency [3] | Potency [13] | Potency [4] | Potency [17] | Potency [11] | Potency [6] | Potency [15] | activation ([16]; at 70.3 µM (top of the series)) -23.9% | Potency [18] | Potency [7] | Potency (Aromatase (Homo sapiens)) | Potency [8]
active: Potency [1] 13.4 µM | Potency [5] 26.6 µM | Potency [14] 10.7 µM [inconclusive]

CCCCN(CCCC)C(=O)N(CCCC)CCCC
inactive: Potency [1] | Potency [9] | Potency [2] | Potency [3] | Potency [4] | Potency [11] | Potency [6] | Potency [7] | Potency [8]

CC1=C(/C=C/C(C)=C/C=C/C(C)=C/C=O)C(C)(C)CCC1
active: Potency [1] 24.4 µM | Potency [9] 9.63 µM | Potency [2] 12.1 µM | Potency [3] 21.8 µM | Potency [10] 7.65 µM | Potency [5] 8.58 µM | Potency [6] 54.6 µM | Potency [7] 60.8 µM | Potency (Aromatase (Homo sapiens)) 15.3 µM | Potency [8] 30.5 µM
inactive: Potency [11]

CCOC(=O)/C=C(C)/C=C/C=C(C)/C=C/c1c(C)cc(OC)c(C)c1C
active: Potency [9] 2.37 µM | Potency [2] 6.68 µM | Potency [18] 4.22 µM
inactive: Potency [1] | Potency [3] | Potency [4] | Potency [15] | Potency [7] | Potency (Aromatase (Homo sapiens)) | Potency [8]

O=C(c1ccc(O)cc1O)c1ccc(O)cc1O
inactive: Potency [1] | Potency [3] | Potency [13] | Potency [4] | Potency [10] | Potency [11] | Potency [14] | Potency [6] | Potency [18] | Potency [7] | Potency (Aromatase (Homo sapiens)) | Potency [8]
active: Potency [5] 30.7 µM and 54.5 µM | Potency [15] 11 µM [inconclusive] and 9.77 µM [inconclusive] | Potency [16] 4.33 µM and 15.4 µM

CC(NN)c1ccccc1 (stereo not drawn)
inactive: Potency [1] | Potency [2] | Potency [3] | Potency [6] | Potency [18] | Potency [7] | Potency (Aromatase (Homo sapiens)) | Potency [8]

CCCC(C)c1ccccc1O (stereo not drawn)
active: Potency [9] 24.3 µM | Potency [2] 61.1 µM
inactive: Potency [1] | Potency [4] | Potency [11] | Potency [14] | Potency [6] | Potency [15] | Potency [18] | Potency [7] | Potency [8]

O=C(OCC1CO1)C1CCCCC1C(=O)OCC1CO1 (stereo not drawn)
inactive: Potency [1] | Potency [3] | Potency [13] | Potency [4] | Potency [17] | Potency [11] | Potency [6]
active: Potency [2] 9.7 µM | Potency [10] 54.5 µM | Potency [5] 27.3 µM | Potency [8] 48.6 µM
